Data taken from PubChem BioAssay AID1159580 (chemical genetic matrix, 2015).
Screen size: about 5,500 compounds; about 2,000 (36%) were called active. Not shown: some 18% with an inconclusive outcome. Cut-off read from the data, not from the text of the source: active = normalized growth mostly below about 0.91 (no sharp cut-off); inconclusive = no clear call, values can overlap the other calls; inactive = mostly above about 0.92. The list shows a part of the results.

Test: chemical genetic growth profiling, strain panel (AID 1159580);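 note: tested at 20 µM; growth read once vehicle control cultures reached saturation at 30 °C; 1 = growth at the plate median or of vehicle wells; lower values mean less growth of the strain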
Details: S. cerevisiae deletion strains, growth OD

Measured: normalized growth

CCNC(=O)N1CCN(CCCC(c2ccc(F)cc2)c2ccc(F)cc2)CC1
inactive: locus YAL040C, strain CLN3, hits give low values 0.994 | locus YCL061C, strain MRC1 (second series), hits give low values 0.99 | locus YDR150W, strain NUM1, hits give low values 0.982 | locus YDR363W, strain ESC2, hits give low values 1.04 | locus YER002W, strain NOP16, hits give low values 1 | locus YJR075W, strain HOC1, hits give low values 0.988 | locus YMR263W, strain SAP30, hits give low values 0.988 | locus YNL175C, strain NOP13, hits give low values 1.03 | locus YNL197C, strain WHI3, hits give low values 1.02 | locus YNL224C, strain SQS1, hits give low values 1.04 | locus YNL322C, strain KRE1, hits give low values 0.974 | locus YOR083W, strain WHI5 (second series), hits give low values 1 | locus YPL055C, strain LGE1, hits give low values 0.916

NC(=O)C1(N2CCCCC2)CCN(CCCC(=O)c2ccc(F)cc2)CC1
inactive: locus YHR030C, strain SLT2, hits give low values 1.04 | locus YHR079C, strain IRE1, hits give low values 1.02 | locus YJL095W, strain BCK1, hits give low values 0.99 | locus YJR066W, strain TOR1, hits give low values 0.968 | locus YLR113W, strain HOG1, hits give low values 0.981 | locus YNL183C, strain NPR1, hits give low values 0.959 | locus YOR231W, strain MKK1, hits give low values 1.01 | locus YPL256C, strain CLN2, hits give low values 0.988
